The compounds below were run on DYRK1B. Settings: concentration: 1 μM, replicates: in singlicate; n = 1.
For `Cc1cccc(-c2nc(Nc3cccc(C(N)=O)c3)c3ccccc3n2)n1` [GW876019], the “%Inh” value was 65%. For `CC(C)(C)c1ccc(C(=O)Nc2cn3cc(-c4cccnc4)ccc3n2)cc1`, the “%Inh” value was 65%. `Clc1cc(Cl)cc(Nc2ccnc(Nc3cc(Cl)cc(Cl)c3)n2)c1` [GSK175726] was tested, and the “%Inh” value was 19%. For `COc1ccc(CNC(=O)NC2CCN(c3ccnc(Nc4cc(OC)c(OC)c(OC)c4)n3)C2)cc1` (stereo not drawn) [GSK1379748], the “%Inh” value was 32%. With `Fc1cccc(COc2nnc(-c3ccc4c(c3)CCO4)o2)c1` the “%Inh” value was 65%. In the case of `CN1C(=O)C(Nc2ccc(Cl)c(C(=O)O)c2)=C(c2ccc(Cl)cc2)C1=O` [SB-404290], the “%Inh” value was 0%. `Cn1cncc1-c1ccc2ncnc(Nc3ccc(OCc4ccccc4)cc3)c2c1` [GW320571] was tested, and the “%Inh” value was 3%. With `Nc1ncnc2[nH]c(-c3ccccc3)nc12` [AH5015] the “%Inh” value was 15%. In the case of `Cc1nnc(-c2ccc3occ(-c4ccc(S(C)=O)cc4)c3c2)[nH]1` (stereo not drawn), the “%Inh” value was 7%. In the case of `Fc1cc(Cl)ccc1Nc1ccnc2cc(I)ccc12` [GW551191], the “%Inh” value was 60%. For `CC(C)(C)c1ccc(C(=O)Nc2cn3cc(Cl)ccc3n2)cc1`, the “%Inh” value was 65%. With `C[C@@H]1CCCCN1c1cc(-c2ccc3c(N)n[nH]c3c2)nc(N)n1` [GSK2258759] the “%Inh” value was 0%. With `Cc1cccc(-c2nc(Nc3ccc4[nH]ncc4c3)c3ccccc3n2)n1` [GW857175] the “%Inh” value was 11%. In the case of `Cc1cccc(-c2cc(Nc3ccncc3)c3ccccc3n2)n1` [GSK223675], the “%Inh” value was 0%. With `COc1cc2nccc(Nc3ccc(NC(=O)c4ccc(C)cc4)c(O)c3)c2cc1OC.Cl` [GW440132] the “%Inh” value was 7%.

Reference: paper PMC5540273 (PLoS ONE, 2017)
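Note: KINOMEscan kinase panel screen.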
